NADH coupling: inhibition of NAD/NADH coupling enzymes, library profiling; AID 774; coupled PK/LDH NADH assays, four targets; IC50, µM (titrated, usually from 10 µM), for the others: at the highest dose inhibition; actives 0.02% (n = 65,000);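 active means single-dose screening hits from any of four coupled enzyme assays that gave an IC50 when retested across doses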;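 further: the DPM-DC format reads NADH fluorescence rather than 340 nm absorbance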
Spn PMK inh: S. pneumoniae PMK inhibition. purified PMK, PK/LDH-coupled NADH absorbance 340 nm. actives 0.49% (n = 65,000). AID 539. inhibition, % at 10 µM;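 active means top-ranked compounds by inhibition in the single 10 µM screen, taking a fixed number of the strongest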;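 further: 0% = full reaction with DMSO carrier and 100% = background rate without enzyme reaction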
A340 absorber: compound absorbs light at 340 nm; compound absorbance at 340 nm, fold over control; fold change at 10 µM; 65,000 tested, under 10 active; AID 708;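 active means at 10 µM dose, initial 340 nm absorbance at least 2 fold that of control wells; inactive means change under 2 fold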;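 further: initial absorbance extrapolated from kinetic A340 decline of NADH oxidation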
Autofluor 339: intrinsic fluorescence of library compounds, ex339/em460 – biochemical, MLSMR library, data from DPM-DC assay, artefact control, profiling panel; fluorescence fold increase at 10 µM; actives 5.5% (n = 65,000); AID 709; compound autofluorescence, ex339/em460 nm, NADH buffer; active compounds read high; 1 = no-compound wells, NADH background;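 active means at 10 µM, mean starting fluorescence two-fold or more over control wells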;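 further: signal is the first read of a kinetic run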
DPM-DC inhibit: blocks S. pneumoniae diphosphomevalonate decarboxylase. purified DPM-DC, PK/LDH coupled NADH fluorescence. calls only at 10 µM. actives 0.49% (n = 65,000). AID 556;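 active means the 320 compounds with the highest percent inhibition in the single-dose primary screen, excluding strongly autofluorescent ones, cut at about 32% in these data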;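 further: kinetic rate of NADH fluorescence loss reporting ADP formed by the decarboxylase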
Spn MK inh: inhibitors of Streptococcus pneumoniae mevalonate kinase. purified MK, PK/LDH-coupled NADH absorbance 340 nm. inhibition, % at 10 µM. actives 0.48% (n = 65,000). AID 555;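 active means ranked among the strongest by inhibition in the single 10 µM screen, a fixed top-ranked set picked for dose follow-up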
* marks the source's active call; other numbers are inactive results; i = inactive; nt = no result shown; + = active, no number; [ ] = dose if it differs, or a comment. Only some compounds are listed: those with a hit (about 6.3% of all), similar ones and a draw of the others.

SMILES	NADH coupling	Spn PMK inh	A340 absorber	Autofluor 339	DPM-DC inhibit	Spn MK inh
COCCCNC(=O)c1c(N)n(-c2ccc3c(c2)OCO3)c2nc3ccccc3nc12	5%	3	1.1	2.7*	i	3
CCCCn1c(SCC(=O)Nc2cc(C)on2)nc2ccccc2c1=O	4%	11	1	1.3	i	0
CCOC(=O)N1CCC(NC(=O)Cn2c3c(c(-c4ccccc4Cl)cc2=O)CCC3)CC1	4%	11	1	2.2*	nt	9
CC(C)OCCCNC(=O)c1cc2c(s1)CS(=O)(=O)C2	2%	0	1.1	1.1	i	7
O=C1C(Cl)=C(NCC2CCCO2)C(=O)N1CCc1ccccc1 (configuration not stated)	3%	2	1	1.1	i	5
O=C(CN(C(=O)CCC(=O)Nc1nccs1)c1ccc(F)c(Cl)c1)NCc1ccco1	6%	17	1	1	i	0
COc1cccc(-n2c(SCC(=O)NCCc3ccccc3)nnc2-c2ccoc2C)c1	8%	16	0.99	1.1	i	8
O=c1cc(C(F)(F)F)nc(-c2ccccc2)[nH]1	3%	6	1	1.1	i	3
CC1CN(c2cc3nccnc3cc2F)CC(C)O1 (configuration not stated)	5%	6	1.1	1.2	i	10
CCOc1ccc(-c2nnn(CC(=O)Nc3cccc(OC)c3)n2)cc1OCC	6%	13	0.97	1.1	i	5
Cc1onc(-c2ccccc2)c1C(=O)Nc1ccc2c(C)cc(=O)oc2c1	3%	0	1.1	2.2*	nt	6
C=CCn1c(=N)c(C(=O)NCCCOC)cc2c(=O)n3ccccc3nc21	14%	18	1	3.7*	nt	10
Fc1cccc2sc(N3CCOCC3)nc12	5%	10	0.97	1	i	9
CCOc1ccccc1N(CC(=O)NC1CCCCC1)S(C)(=O)=O	2%	0	1	1.2	i	7
CCN(CC)C(=O)Oc1ccc2c(=O)c(-c3ccc(OC)cc3)c(C)oc2c1	6%	11	1	1.2	i	7
CCn1c(=O)c(C(=O)Nn2c(C)nc3ccccc3c2=O)c(O)c2ccccc21	7%	5	1	1	i	8
CC1CCN(C(=O)CSc2ccc3nnc(-c4ccc(F)cc4)n3n2)CC1	5%	12	1	2.3*	i	1
COC(=O)c1ccccc1NC(=O)n1cc(C)cn1	4%	0	1.1	3.6*	nt	8
CCOC(=O)C1CCN(CC(=O)Nc2c(C(=O)OC)[nH]c3ccccc23)CC1	9%	10	1	1.4	i	16
CC(CCc1ccccc1)NC(=O)c1ccncc1 (configuration not stated)	3%	10	1.1	1.1	i	0
COc1ccccc1N1CCN(C2CCN(C(=O)c3cccs3)CC2)CC1	19%	2	1	1	i	56*
Cc1cccc(Nc2nc(NCc3ccco3)nc(N3CCOCC3)n2)c1	6%	0	1	1.1	i	1
CCc1cc(N2CCOCC2)cc2c1[nH]c1ccccc12	6%	3	1	4*	nt	9
CC(C)CC(=O)Nc1cccc(-c2nc3ccccc3o2)c1	3%	2	1	1.2	i	6
CC(=O)N(C)C1(c2nnnn2CCOC(=O)Nc2cccc3ccccc23)CCCC1	3%	11	0.99	1	i	10
SMILES	NADH coupling	Spn PMK inh	A340 absorber	Autofluor 339	DPM-DC inhibit	Spn MK inh
COc1cc2c(cc1OC)CN(Cc1cc(=O)n3cc(C)ccc3n1)CC2	10%	6	1.1	2.3*	i	5
COc1ccccc1CNc1ccc(N2CCOCC2)c(C(=O)O)c1	8%	3	1	2.2*	i	6
COCCN(CC(=O)NCc1ccccc1)C(=O)CCC(=O)Nc1ccccn1	5%	15	0.97	0.98	i	8
COC(=O)c1ccc2c(c1)N(Cc1nc(-c3ccc(Cl)cc3)oc1C)C(=O)C1CCCN21 (configuration not stated)	11%	14	1	3.7*	i	0
Clc1cccc(-c2ccc(/C=N/n3cnnc3)o2)c1	3716µM*	0	1.3	1.2	+	7
CCOCCCNC(=O)c1ccc(CS(=O)(=O)Cc2ccc(C)cc2)o1	5%	12	0.99	1.1	i	2
CCOC(=O)c1ccccc1NC(=O)c1cn(CC)c2nc(C)ccc2c1=O	5%	16	1	0.98	i	0
Cc1cc(=O)oc2cc(OCC(O)CN3CCc4ccccc4C3)ccc12 (configuration not stated)	9%	17	1.1	4.2*	nt	0
CC(C)CCn1cnc2c(c1=O)c1nc3ccccc3nc1n2Cc1ccc2c(c1)OCO2	2%	2	1.1	3.6*	nt	2
N#Cc1nc(-c2ccccc2)oc1NCCN1CCCCC1	12%	9	1.1	3.8*	nt	14
CCN(CC)CCCNc1cc2n(c(=O)n1)CCc1cc(OC)c(OC)cc1-2	13%	15	1.1	4*	nt	10
COc1cc(CN2CCN(c3cccc(Cl)c3)CC2)cc(OC)c1OC	2%	3	1	1	i	3
Cc1cccn2c(=O)c3cc(C#N)c(=N)n(Cc4cccnc4)c3nc12	9%	0	1	1.2	i	10
Cc1nc2c3c(-c4ccccc4)c(-c4ccccc4)oc3ncn2n1	5%	15	1	2	i	0
O=S1(=O)NC2CCCCCN2c2ccc(F)cc21 (configuration not stated)	11%	9	1.1	3.6*	i	0
CCOC(=O)c1c(C)oc2ccc(NS(=O)(=O)c3ccc4c5c(cccc35)C(=O)N4)cc12	5%	8	1	1.4	i	14
CCN1CCN(CCCNC(=O)c2cn(CCOC)c(=O)c3c2c2ccccc2n3C)CC1	4%	6	1	3*	i	1
Cc1oc2c(CN3CCCC3)c(O)ccc2c(=O)c1-c1ccccc1	6%	17	1.1	3*	nt	9
CCOC(=O)Cn1c2ccccc2c2nc3ccccc3nc21	3%	6	1.1	2.9*	i	2
COc1ccc(-c2nc(C#N)c(NCCCN(C)C)o2)cc1OC	8%	16	1	3.1*	nt	33
c1ccc(C(c2nnnn2C2CCCCC2)N2CCc3ccccc3C2)nc1 (configuration not stated)	11%	13	1	4*	i	4
CCCCn1c(CN2CCN(C(=O)c3ccco3)CC2)nc2c1c(=O)n(C)c(=O)n2C	6%	10	1.1	1	i	0
COc1cc(C)nc(Nc2nc(C)c(C(C)=O)s2)n1	3%	4	1.1	1.1	i	1
COc1ccc(-c2c3c(=O)n(C)c(=O)n(C)c3cn2C2CCCCC2)cc1	8%	7	1	1.6	i	18
CCOC(=O)c1c(C)n(C)c2ccc(O)c(CN3CCC(C)CC3)c12	18%	7	1	1.1	i	48*

Screening results (PubChem)
